Measured values reported in PubChem BioAssay (NCI).
This is part of a sample that, as a whole, favours compounds with a hit. Of some 83,000 tested, about 20% had one in any assay.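 Note: values are percent growth. 100 is the growth of untreated cells, values between 100 and 0 indicate rising inhibition; between -100 and 0 indicates cell death.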 Unmarked numbers belong to inactive results. The source made the active and inactive calls. Rule for the calls: active = growth percent below 10; inactive = the rest.

Key:
Assay in all cases: NCI-60 one-dose screen, 48 h (100 = growth as untreated, 0 = no growth, -100 = all killed)
Details in all cases: 10 µM unless noted
T-47D breast = tested on: T-47D breast
BT-549 breast = tested on: BT-549 breast
SW-620 colon = tested on: SW-620 colon
MCF7 breast = tested on: MCF7 breast
HCC-2998 colon = tested on: HCC-2998 colon
KM12 colon = tested on: KM12 colon
HCT-116 colon = tested on: HCT-116 colon

Which growth (T-47D breast) does the source give for `COc1cccc(-c2nc(-c3ccc(NS(=O)(=O)c4ccccc4)cc3)[nH]c2-c2ccnc(Br)c2)c1` here?
The growth was 14.2%.

What about the growth (BT-549 breast) of the same compound?
The growth was 51.3%.

And the growth (SW-620 colon)?
The growth was 34.3%.

What about the growth (MCF7 breast) of the same compound?
The growth was 9.68% (active).

And the growth (HCC-2998 colon)?
The growth was 21.8%.

And the growth (KM12 colon)?
Its growth is 8.67% (active).

For `Cc1cccc2c1S/C(=C/c1ccc([N+](=O)[O-])cc1)C2=O`, which growth (T-47D breast) is on record?
Its growth is 85%.

What about the growth (BT-549 breast) of the same compound?
The growth was 124%.

And the growth (SW-620 colon)?
Its growth is 30.2%.

What about the growth (MCF7 breast) of the same compound?
The growth was 9.54% (active).

What about the growth (HCT-116 colon) of the same compound?
The growth was 17.1%.

And the growth (HCC-2998 colon)?
Its growth is 122%.

What about the growth (KM12 colon) of the same compound?
The growth was 107%.

Which growth (T-47D breast) does the source give for `CCOC(=O)Nc1ccc(-c2nc(-c3cccc(OC)c3)c(-c3ccnc(Br)c3)[nH]2)cc1` here?
The growth was 13%.

What about the growth (BT-549 breast) of the same compound?
The growth was 56.1%.

What about the growth (SW-620 colon) of the same compound?
Its growth is 46.9%.

What about the growth (MCF7 breast) of the same compound?
The growth was 17.3%.

What about the growth (HCT-116 colon) of the same compound?
Its growth is 25.4%.

And the growth (HCC-2998 colon)?
Its growth is 40.9%.

And the growth (KM12 colon)?
Its growth is 24.7%.

How did the growth (T-47D breast) turn out when `COc1cccc(-c2nc(-c3ccc(NC(=O)c4ccccc4)cc3)[nH]c2-c2ccnc(Br)c2)c1` was run?
Its growth is 14.7%.

What about the growth (BT-549 breast) of the same compound?
Its growth is 47.1%.

And the growth (MCF7 breast)?
The growth was 14.7%.

And the growth (HCT-116 colon)?
The growth was 30.7%.

And the growth (HCC-2998 colon)?
Its growth is 31.1%.

And the growth (KM12 colon)?
The growth was 20%.

Which growth (T-47D breast) does the source give for `COC(=O)Nc1ccc(-c2nc(-c3cccc(OC)c3)c(-c3ccnc(Br)c3)[nH]2)cc1` here?
The growth was 22.2%.

What about the growth (BT-549 breast) of the same compound?
The growth was 72.7%.

What about the growth (MCF7 breast) of the same compound?
Its growth is 33.1%.

And the growth (HCT-116 colon)?
Its growth is 54.2%.

And the growth (HCC-2998 colon)?
The growth was 71.5%.

What about the growth (KM12 colon) of the same compound?
Its growth is 48%.

How did the growth (T-47D breast) turn out when `O=C(Nc1ccc(-c2nc(-c3cccc(OCCN4CCOCC4)c3)c(-c3ccnc(Br)c3)[nH]2)cc1)c1ccccc1` was run?
Its growth is 27.6%.

What about the growth (BT-549 breast) of the same compound?
Its growth is 45%.

And the growth (SW-620 colon)?
Its growth is 2.49% (active).

And the growth (MCF7 breast)?
Its growth is -46% (active).

And the growth (HCT-116 colon)?
Its growth is 10% (active).

What about the growth (HCC-2998 colon) of the same compound?
Its growth is 11.3%.

And the growth (KM12 colon)?
Its growth is 0.737% (active).

Which growth (T-47D breast) does the source give for `CCOC(=O)C1=C(N)Oc2c(sc3c(C)cccc23)C1c1ccc(F)cc1` (stereo unspecified) here?
The growth was 28%.

And the growth (BT-549 breast)?
Its growth is 18.1%.

What about the growth (SW-620 colon) of the same compound?
The growth was 22.4%.

And the growth (MCF7 breast)?
Its growth is 7.39% (active).

What about the growth (HCT-116 colon) of the same compound?
The growth was 9.01% (active).

What about the growth (HCC-2998 colon) of the same compound?
The growth was 9.19% (active).

And the growth (KM12 colon)?
Its growth is 9.22% (active).

`CCCCCCn1c(-c2ccc(C(=O)O/N=C(\N)c3ccc4ccccc4c3)cc2)nc(-c2ccccc2)c1-c1ccccc1` was tested. Which growth (T-47D breast) did it give?
The growth was 28.9%.

What about the growth (BT-549 breast) of the same compound?
Its growth is 79.6%.

And the growth (SW-620 colon)?
The growth was 71.8%.

And the growth (MCF7 breast)?
Its growth is 37.9%.

What about the growth (HCT-116 colon) of the same compound?
The growth was 40.5%.

What about the growth (HCC-2998 colon) of the same compound?
Its growth is 93.8%.

What about the growth (KM12 colon) of the same compound?
Its growth is 68.6%.

How did the growth (T-47D breast) turn out when `Cc1cccc2c3c(sc12)C(c1ccc(F)cc1)C(C#N)=C(N)O3` (stereo unspecified) was run?
Its growth is 66.1%.

And the growth (BT-549 breast)?
Its growth is -0.876% (active).

And the growth (SW-620 colon)?
The growth was 21.3%.

What about the growth (MCF7 breast) of the same compound?
Its growth is 8.42% (active).

What about the growth (HCT-116 colon) of the same compound?
Its growth is 7.07% (active).

What about the growth (HCC-2998 colon) of the same compound?
Its growth is 21.9%.

And the growth (KM12 colon)?
Its growth is 2.86% (active).

With `CCOc1cccc(NC2=C(Br)C(=O)C(C)=C(C)C2=O)c1` as the compound, how does the growth (T-47D breast) read?
The growth was -35.3% (active).

What about the growth (BT-549 breast) of the same compound?
Its growth is 96.4%.

And the growth (SW-620 colon)?
Its growth is 105%.

What about the growth (MCF7 breast) of the same compound?
Its growth is 18.4%.

And the growth (HCC-2998 colon)?
The growth was 119%.

And the growth (KM12 colon)?
Its growth is 106%.
